# Only a selection was taken, and hits are over-represented in it overall.
# APE1 inh: qHTS Assay for Inhibitors of the Human Apurinic/apyrimidinic Endonuclease 1 (APE1) | DNA repair nuclease/redox regulator APEX1 (Homo sapiens), P27695 | recombinant APE1, TAMRA/BHQ-2 abasic DNA cleavage fluorescence | Potency, µM (doses to about 65.8 µM), most hits filed as inhibitors | actives 0.35% (n = 350,000) | AID 2517, 2012; note: nearly all actives have a fitted effect of over 55% in size
# Target sequence (P27695 whole entry, looked up): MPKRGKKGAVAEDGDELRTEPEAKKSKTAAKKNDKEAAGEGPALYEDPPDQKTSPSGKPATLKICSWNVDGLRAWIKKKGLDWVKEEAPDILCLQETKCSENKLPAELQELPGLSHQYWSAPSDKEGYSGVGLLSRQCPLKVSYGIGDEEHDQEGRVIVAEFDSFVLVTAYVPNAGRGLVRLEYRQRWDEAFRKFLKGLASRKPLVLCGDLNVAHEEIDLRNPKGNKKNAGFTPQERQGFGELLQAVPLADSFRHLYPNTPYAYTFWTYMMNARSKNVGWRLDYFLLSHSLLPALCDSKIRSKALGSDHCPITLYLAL
#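 Readout is kinetic fluorescence (ex 525, em 598 nm) from cleavage of 50 nM TAMRA/BHQ-2 THF abasic duplex by 0.75 nM APE1, compound added 15 min beforehand at RT.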
# RECQ1 inh-1: qHTS Assay for Inhibitors of RecQ-Like Dna Helicase 1 (RECQ1); ATP-dependent DNA helicase Q1 (Homo sapiens), P46063; RECQ1 DNA unwinding, red fluorescence kinetic read; Potency, µM (highest dose often 57.3 µM), hits mostly inhibitors; actives 0.54% (n = 240,000); AID 2549, 2010; note: nearly all actives have a fitted effect of over 30% in size
#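 RECQ1T1 50 nM; forked duplex (20 bp + 30-nt ss tails) 200 nM, ATP 2 mM final; pH 8.0, 2 mM MgCl2, 2.5 ug/ml poly(dI-dC); 15 min compound preincubation; discontinuous kinetic read over 2 h at RT.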
# BLM inh-1: qHTS Assay for Inhibitors of Bloom's syndrome helicase (BLM) | RecQ-like DNA helicase BLM (Homo sapiens), P54132 | recombinant BLM DNA unwinding, fluorescence dequenching | Potency, µM (doses to about 56.1 µM), usual class: inhibitors | actives 0.2% (n = 350,000) | AID 2528, 2010; note: nearly all actives have a fitted effect of over 35% in size
# GoLoco inh red: qHTS Assay for Inhibitors of RGS12 GoLoco Motif Activity (Red Fluorophore). Guanine nucleotide-binding protein G(i) subunit alpha-1 (Homo sapiens), P63096. Gai1:RGS12 GoLoco peptide FP, rhodamine, 10 min. Potency, µM (highest dose often 61.6 µM), hits mostly inhibitors. actives 0.44% (n = 230,000). AID 880, 2007; active = well fitted inhibition curve with a large enough effect, not every such curve was filed as active; inactive = no such curve, though single readings can be large or run the other way; note: nearly all actives have a fitted effect of over 30% in size
# Target sequence (P63096 whole entry, looked up): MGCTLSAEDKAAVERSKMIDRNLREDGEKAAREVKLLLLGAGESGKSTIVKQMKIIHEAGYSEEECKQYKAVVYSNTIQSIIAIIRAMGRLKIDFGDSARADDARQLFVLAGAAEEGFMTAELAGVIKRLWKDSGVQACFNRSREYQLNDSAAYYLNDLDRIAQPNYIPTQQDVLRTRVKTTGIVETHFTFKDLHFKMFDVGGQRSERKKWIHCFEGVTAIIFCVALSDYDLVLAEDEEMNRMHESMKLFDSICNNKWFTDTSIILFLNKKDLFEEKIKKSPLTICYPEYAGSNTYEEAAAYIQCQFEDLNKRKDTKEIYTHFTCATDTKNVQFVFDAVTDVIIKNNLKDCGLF
# L3MBTL1 block: qHTS Assay for the Inhibitors of L3MBTL1; Lethal(3)malignant brain tumor-like protein 1 (Homo sapiens), Q9Y468; AlphaScreen L3MBTL1–H3K9me1 peptide binding; Potency, µM (top dose mostly 57.1 µM), usual class: inhibitors; actives 0.66% (n = 230,000); note: nearly all actives have a fitted effect of over 60% in size
#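 L3MBTL1 50 nM + b-AHA-H3(1-15)K9me1 75 nM, 30 min RT; compound added, 30 min RT; streptavidin donor/Ni-chelate acceptor beads 10 ug/mL each final, 30 min RT dark; AlphaScreen read.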
# JMJD2E inh: qHTS Assay for Inhibitors of Human Jumonji Domain Containing 2E (JMJD2E) | JMJD2E catalytic domain, FDH-coupled NADH fluorescence (FDH is formaldehyde dehydrogenase) | AID 2147, 2009 | actives 1.6% (n = 230,000) | Potency, µM (series often up to 57.1 µM), hits mostly inhibitors; active = well fitted inhibition curve with a large enough effect, not every such curve was filed as active; inconclusive = small, poorly fitted or top-dose-only effect, or another doubt; inactive = no such curve, though single readings can be large or run the other way; note: nearly all actives have a fitted effect of over 50% in size
# BLM inh-2: qHTS Confirmation Assay for Inhibitors of Bloom's syndrome helicase (BLM) | shares compounds with BLM inh-1 | BLM DNA unwinding, fluorescence quenching, biochemical | Potency, µM, hits mostly inhibitors | actives 40% (n = 220);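 note: strand separation dequenches TAMRA so unwinding raises red fluorescence; series mostly up to about 69 µM; nearly all actives have a fitted effect of over 45% in size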
# RECQ1 inh conf: Confirmation qHTS Assay for Inhibitors of RecQ-Like Dna Helicase 1 (RECQ1); shares compounds with RECQ1 inh-1; RECQ1 helicase DNA unwinding, fluorescence; Potency, µM (series often up to 229 µM), hits mostly inhibitors; actives 28% (n = 610); AID 2708, 2010; note: nearly all actives have a fitted effect of over 45% in size
# RECQ1 ADP FP: Counterscreen for RECQ1 Inhibitors: ADP Fluorescence Polarization Displacement Assay; shares compounds with RECQ1 inh-1; Potency, µM (series often up to 228 µM), usual class: inhibitors; AID 2711, 2010; ADP fluorescence polarization displacement counterscreen; actives 27% (n = 530); note: nearly all actives have a fitted effect of over 45% in size
# RECQ1 inh-2: Confirmation qHTS Assay for Inhibitors of RecQ-Like Dna Helicase 1 (RECQ1) - Round 2 Cherry Picks; shares compounds with RECQ1 inh-1; recombinant RECQ1 DNA unwinding, red fluorescence; Potency, µM (series often up to 119 µM), usual class: inhibitors; actives 15% (n = 1,100); AID 504841, 2011; note: nearly all actives have a fitted effect of over 50% in size
# Hits are given with their value; n = inactive; u = inconclusive; x = no result shown; ! = not confirmed by another sample; [ ] = remark or other dose. Unless noted, calls come from the whole dose curve; as a rule, active = well fitted curve in the direction sought with a large enough effect; inconclusive = small, poorly fitted or top-dose-only effect, or another doubt; inactive = no such curve, though single readings can be large; an effect the other way counts as inactive or inconclusive.
SMILES,APE1 inh,RECQ1 inh-1,BLM inh-1,GoLoco inh red,L3MBTL1 block,JMJD2E inh,BLM inh-2,RECQ1 inh-2,others
O=C(Nc1ccc(S(=O)(=O)N2CCCCC2)cc1)c1ccc(CN2CCc3ccccc3C2)cc1,n,u,n,n,n,u,x,n,
Cc1ccccc1Nc1cc2ccccc2c(=O)[nH]1,n,n,28µM,n,n,u,u,x,
O=C(O)CCCCCN1C(=O)/C(=C\c2cn(-c3ccccc3)nc2-c2cccs2)SC1=S,n,n,16µM,n,u,u,32µM,x,RECQ1 inh conf=n
COc1cc(/C=C2\SC(=S)N(C(C(=O)O)c3ccccc3)C2=O)cc(OC)c1OC (stereo not drawn),n,n,n,n,n,n,x,x,
CCC(=O)O[C@H]1C(O[C@@H]2C(C)[C@H](O[C@H]3C[C@@](C)(OC)C(O)C(C)O3)C(C)C(=O)OC(CC)[C@@](C)(O)C(O)[C@H](C)C(=O)C(C)C[C@]2(C)O)OC(C)CC1N(C)C (stereo partly drawn),x,11µM,28µM,n,x,n,43µM,x,RECQ1 inh conf=36µM
CCC1=NN2C(=N)/C(=C\c3cccn3-c3ccc(Cl)cc3)C(=O)N=C2S1,n,n,n,n,x,n,x,x,
CCC(CNc1cc(OC)cc2cccnc12)NC1CCCCC1 (stereo not drawn),n,u,8.9µM,28µM,n,n,n,x,
O=[N+]([O-])c1ccc(COc2cccc(CNc3ccc(F)cc3)c2)cc1,n,n,n,n,u,n,x,x,
COc1ccccc1NC(C)=O,n,n,n,n,n,n,x,x,
c1ccc2c(C3CCO3)cccc2c1 (stereo not drawn),n,x,x,x,n,x,x,x,
Cc1ccc(-c2nn3c(C)nnc3s2)cc1NC(=O)c1ccc(-c2ccc(Cl)cc2Cl)o1,n,n,11µM,n,n,u,7.3µM,x,
O=C1C(Cl)=C(NCCN2CCOCC2)C(=O)c2ncccc21,u,u,5µM,n,x,n,5.8µM,x,
CCCCn1cnc2c(=O)[nH]c(N)nc21,x,x,x,x,x,x,x,x,RECQ1 inh conf=n
COc1ccc(C(=O)C2CCCN(C(=O)CCc3scnc3C)C2)c(C)c1 (stereo not drawn),n,n,28µM,n,n,u,n,x,
O=C(O)c1ccccc1/C=N/NC(=O)c1cc(-c2ccco2)nc2ccccc12,22µM,22µM,14µM,n,u,u,u,x,RECQ1 inh conf=40µM;RECQ1 ADP FP=40µM
O=C(CCn1nnc2ccccc2c1=O)NCC1CCC(C(=O)O)CC1 (stereo not drawn),u,n,n,n,n,n,x,x,RECQ1 inh conf=n;RECQ1 ADP FP=n
Cc1cc(-c2ccc(C)c(S(=O)(=O)N(C(C)C)C3CCCCC3)c2)on1,x,x,n,x,x,x,x,x,
CCCCC1=CC2=CC(=O)C(C)(OC(=O)CC)C(=O)C2=CN1c1ccc(OC)cc1 (stereo not drawn),n[12.4 µM],n[11.5 µM],n[12.4 µM],n[14.2 µM],x,u,x,x,
COc1cccc2c1C(=O)c1c(O)c3c(c(O)c1C2=O)C[C@@](O)(C(=O)CO)C[C@@H]3O[C@H]1C[C@H](N)[C@H](O)[C@H](C)O1,7.1µM,32µM!,28µM,2.8µM,n,u,41µM,x,RECQ1 inh conf=36µM
CCOC(=O)/C=C1\CC(C(=O)OCC)Oc2c(OC)cccc21 (stereo not drawn),n,n,n,n,n,x,n,x,
Nc1nc2c(ncn2COC(CO)CO)c(=O)[nH]1,n,n,n,n,n,n,x,x,RECQ1 inh conf=n
CCOc1ccc2[nH]c(=O)c(C(c3nnnn3Cc3ccco3)N3CCN(C)CC3)cc2c1 (stereo not drawn),u,7.1µM,1.1µM,n,n,u,n,n,RECQ1 inh conf=n;RECQ1 ADP FP=45µM
O=C(Nc1ccccc1)c1ccc(CN2CCc3ccccc3C2)cc1,n,n,n,n,x,u,x,x,
CC1(C)CC(=O)C(N=Nc2cc(C(F)(F)F)ccc2Cl)=C(O)C1,n,n,n,n,n,n,x,x,
FC(F)(F)c1cc(Oc2ccccc2Cl)nc(-c2ccccn2)n1,n,n,4.5µM,n,n,n,4.1µM,x,
SMILES,APE1 inh,RECQ1 inh-1,BLM inh-1,GoLoco inh red,L3MBTL1 block,JMJD2E inh,BLM inh-2,RECQ1 inh-2,others
COc1ccc(-n2nc(C(=O)NCC(=O)NCC3CCCO3)c3ccccc3c2=O)c(OC)c1 (stereo not drawn),n,n,n,x,n,n,x,x,
COc1cccc(OC)c1-c1nn2c(-c3cc(-c4ccccc4)n[nH]3)nnc2s1,u,11µM,28µM,n,n,u,u,x,RECQ1 ADP FP=n
CCCC[n+]1c(C)sc2cc(OC)ccc21,n,n,n,n,n,n,x,x,
Cc1c(O)ccc(/C=N/Nc2nc(-c3cccnc3)nc3ccccc23)c1O,n,20µM,u,n,n,u,24µM,x,RECQ1 inh conf=u;RECQ1 ADP FP=n
COc1cccc2c1C(=O)c1c(O)c3c(c(O)c1C2=O)C[C@](O)(C(C)=O)C[C@H]3O[C@@H]1C[C@H](N)[C@H](O)[C@H](C)O1,10µM,14µM,14µM,3.2µM,x,n,18µM,x,RECQ1 ADP FP=0.89µM
Cc1ccc(-n2cccc2/C=C2\C(=N)N3N=C(c4ccco4)SC3=NC2=O)cc1,10µM,u,20µM,n,u,n,29µM,u,
COC(=O)c1c(NC(=O)/C=C/C(=O)O)sc(C)c1-c1ccc(C(C)C)cc1,n,u,n,n,n,n,x,n,
N#Cc1c2nc3ccccc3nc2n2cc(NC(=O)c3ccc(F)cc3)ccc12,n,n,13µM,n,n,n,7.3µM,x,
Oc1ccc([C@@H]2CNCCc3c2cc(O)c(O)c3Cl)cc1,u,u,u,n,x,11µM,u,x,RECQ1 inh conf=u;RECQ1 ADP FP=7.1µM
COC(=O)C1=C(C(=O)OC)[C@@H]2N(Cc3ccccc3)c3ccccc3[C@@]23C[C@@H](C(=O)OC)N=C3N1,n[12.4 µM],u,n[12.4 µM],n[14.2 µM],x,n[11.4 µM],x,n,

# High-throughput results deposited in PubChem BioAssay by National Center for Advancing Translational Sciences (NCATS).
